Assay results taken from PubChem BioAssay.
The source made the active and inactive calls. Unless noted, no rule for the calls is given here.

What was measured:
[1] = HepG2 liver cancer cell viability effects, profiling panel, resazurin fluorescence, 24 h, PK04 Diversity Set (AID 1172); settings: higher = more signal
[2] = basal S. cerevisiae growth modulation, no modifier, primary screen, OD600, strain BY4716, 24 h, basal condition (AID 1173); settings: OD600, 24 h, higher = more signal, called active from +8 up or from −8 down
[3] = MM1S myeloma cell viability, profiling panel, resazurin fluorescence, basal, 24 h, PK04 Diversity Set (AID 1174); settings: higher = more signal, called active from +8 up or from −8 down;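 also: MM1S multiple myeloma cell line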
[4] = target: Dihydroorotate dehydrogenase (quinone), mitochondrial (Plasmodium falciparum (isolate 3D7)) (UniProt Q08210); assay: PfDHODH enzyme inhibitors, primary screen, biochemical, C-terminal His tag, absorbance 600 nm (AID 1175); settings: DCIP absorbance 600 nm, higher = more signal, called active from +8 up or from −8 down;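 also: recombinant parasite enzyme with a five histidine tag at its C terminus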
[5] = P. aeruginosa biofilm formation inhibitors, primary screen, strain PAO1, LB-PBS medium, absorbance 600 nm (AID 1176); settings: P. aeruginosa PAO1 growth/biofilm, A600, 12 h; higher = more signal
[6] = S. cerevisiae RM11-1a growth modifiers, primary screen, strain RM11-1a, OD600, basal, 24 h (AID 1177); settings: OD600, 24 h, higher = more signal, called active from +8 up or from −8 down;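 also: cultures grown under basal conditions with no added stressor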
[7] = E. coli acrAB mutant growth effects, primary screen, E. coli filamentation inducers, strain DRC39, OD650, 24 h (AID 1178); settings: higher = more signal, called active from +8 up or from −8 down;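 also: growth measured as culture turbidity by optical density at 650 nm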
[8] = E. coli acrAB mutant growth effects, primary screen, E. coli filamentation inducers, strain DRC39, OD650, 48 h (AID 1179);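 also: screen aims at cell division blockers that make cells filament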; settings: E. coli DRC39 delta-acrAB growth, higher = more signal, called active from +8 up or from −8 down
[9] = RPMI8226 myeloma cell viability, profiling panel, resazurin fluorescence, basal, 24 h, PK04 Diversity Set (AID 1180); settings: higher = more signal;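 also: RPMI8826 multiple myeloma cell line at 5000 cells per well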
[10] = target: E3 ubiquitin-protein ligase XIAP (Homo sapiens) (UniProt P98170); assay: XIAP binders, primary screen, biophysical, small-molecule microarray, fluorescence 635 nm (AID 1181); settings: small-molecule microarray binding, higher = more signal;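 also: score merges 667 nm emission and signal to noise over triplicate slides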
[11] = system: XIP peptide (Xip251-270) binding; assay: small-molecule binders of XIP peptide, primary screen, biochemical, small-molecule microarray, fluorescence 635/667 nm, 0.1 µg/mL protein (AID 1182); settings: fluorescent protein binding, 635 nm, higher = more signal, called active from +8 up or from −8 down
[12] = system: XIP peptide (Xip251-270); assay: small-molecule binders of XIP peptide, primary screen, biochemical, small-molecule microarray, fluorescence 635/667 nm, 0.5 µg/mL protein (AID 1183); settings: small-molecule microarray binding, fluorescence 635 nm; higher = more signal
[13] = Plasmodium falciparum growth inhibition, primary screen, strain 3D7, DAPI fluorescence, 100 nL (AID 1184);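 also: parasites grown inside human red blood cells in medium with human serum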; settings: P. falciparum 3D7 growth, 3 d, higher = more signal
[14] = target: Homeobox protein Hox-A13 (Mus musculus) (UniProt Q62424); assay: inhibitors of HoxA13-DNA binding, primary screen, biochemical, fluorescence polarization, labeled oligonucleotide (AID 1185); settings: 15 min, higher = more signal, called active from +8 up or from −8 down
[15] = inhibitors of hydroxyurea-induced Chk1 phosphorylation, primary screen, imaging, HeLa, phospho-Chk1 antibody, percent positive cells (AID 1186); settings: hydroxyurea-induced phospho-Chk1 immunofluorescence imaging, higher = more signal
[16] = inhibitors of hydroxyurea-induced Chk1 phosphorylation, primary screen, imaging, HeLa, phospho-Chk1 nuclear intensity (AID 1187); settings: hydroxyurea-induced phospho-Chk1 immunofluorescence imaging, higher = more signal

Sequence of E3 ubiquitin-protein ligase XIAP (Homo sapiens) (P98170 whole entry, looked up): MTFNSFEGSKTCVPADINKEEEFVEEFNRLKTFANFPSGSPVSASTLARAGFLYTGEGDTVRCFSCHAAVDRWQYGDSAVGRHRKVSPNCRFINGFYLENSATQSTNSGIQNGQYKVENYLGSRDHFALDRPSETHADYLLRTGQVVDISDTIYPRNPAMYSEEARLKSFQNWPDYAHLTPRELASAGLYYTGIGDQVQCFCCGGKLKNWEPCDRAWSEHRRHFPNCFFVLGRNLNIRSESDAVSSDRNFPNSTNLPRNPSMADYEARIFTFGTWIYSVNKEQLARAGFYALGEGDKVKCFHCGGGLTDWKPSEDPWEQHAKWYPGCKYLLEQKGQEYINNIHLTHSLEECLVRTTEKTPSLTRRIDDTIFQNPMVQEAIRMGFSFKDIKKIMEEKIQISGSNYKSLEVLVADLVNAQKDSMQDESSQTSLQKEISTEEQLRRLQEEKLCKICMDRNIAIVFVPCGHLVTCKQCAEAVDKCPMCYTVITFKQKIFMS
Sequence of Dihydroorotate dehydrogenase (quinone), mitochondrial (Plasmodium falciparum (isolate 3D7)) (Q08210 whole entry, looked up): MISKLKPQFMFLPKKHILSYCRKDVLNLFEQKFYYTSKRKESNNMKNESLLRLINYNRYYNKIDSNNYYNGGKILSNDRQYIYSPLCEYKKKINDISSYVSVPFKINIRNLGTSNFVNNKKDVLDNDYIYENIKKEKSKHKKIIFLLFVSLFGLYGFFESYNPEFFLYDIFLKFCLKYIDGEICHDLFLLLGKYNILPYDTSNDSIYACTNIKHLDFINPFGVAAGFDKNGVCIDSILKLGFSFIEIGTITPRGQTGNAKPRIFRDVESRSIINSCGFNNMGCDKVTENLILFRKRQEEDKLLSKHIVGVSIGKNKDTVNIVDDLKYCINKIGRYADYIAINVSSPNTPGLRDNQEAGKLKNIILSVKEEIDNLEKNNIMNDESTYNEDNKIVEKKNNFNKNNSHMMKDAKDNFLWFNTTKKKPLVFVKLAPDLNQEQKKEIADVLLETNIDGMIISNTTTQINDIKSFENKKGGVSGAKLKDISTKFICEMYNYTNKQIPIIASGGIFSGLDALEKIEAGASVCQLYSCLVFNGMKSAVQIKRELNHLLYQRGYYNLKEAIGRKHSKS
Sequence of Homeobox protein Hox-A13 (Mus musculus) (Q62424 whole entry, looked up): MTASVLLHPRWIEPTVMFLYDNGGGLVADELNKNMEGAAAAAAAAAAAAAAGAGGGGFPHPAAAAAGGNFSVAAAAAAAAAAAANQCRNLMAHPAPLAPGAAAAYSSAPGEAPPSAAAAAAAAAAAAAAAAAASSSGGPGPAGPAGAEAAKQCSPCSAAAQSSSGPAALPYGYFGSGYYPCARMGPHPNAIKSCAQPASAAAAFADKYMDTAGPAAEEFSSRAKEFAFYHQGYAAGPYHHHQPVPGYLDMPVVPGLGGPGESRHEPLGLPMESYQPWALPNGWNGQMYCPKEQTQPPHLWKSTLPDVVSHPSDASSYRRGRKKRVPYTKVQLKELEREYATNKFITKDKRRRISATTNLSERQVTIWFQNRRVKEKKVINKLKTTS

Row | Compound | z-score [1] | z-score [2] | z-score [3] | composite z-score [4] | z-score [5] | z-score [6] | z-score [7] | z-score [8] | z-score [9] | composite z-score [10] | composite z-score [11] | composite z-score [12] | z-score [13] | z-score [14] | z-score [15] | z-score [16]
1 | CN1C(=O)C2C=CC(C(O)C=Cc3ccc([N+](=O)[O-])cc3)N(N3CCCCC3)C2C1=O (centres undefined) | -0.559 | -1.42 (inactive) | -1.42 (inactive) | -0.358 (inactive) | 1.01 (inactive) | -0.555 (inactive) | -0.685 (inactive) | -0.397 (inactive) | -1.88 | 0.142 | 0.62 (inactive) | 0.776 | 0.986 | -4.74 (inactive) | 0.579 (inactive) | -0.157 (inactive)
2 | O=C1OCCC=C[C@H]2OC34C=CCN(CCN5CCOCC5)C(=O)[C@H]3N(CCO)C(=O)[C@@H]4C12 (some centres undefined) | -0.0535 | -0.663 (inactive) | -1.45 (inactive) | -1.85 (inactive) | 0.0962 (inactive) | -0.249 (inactive) | -1.14 (inactive) | -0.99 (inactive) | -0.6 | 0.0264 | 0.134 (inactive) | 0.0053 | 0.0863 | -5.81 (inactive) | -0.492 (inactive) | -0.757 (inactive)
3 | C=C[C@H](OC)[C@@H](OC(=O)Nc1ccc(SC)cc1)c1ccc(OCCO)cc1 | -0.237 | -1.95 (inactive) | -0.895 (inactive) | -1.02 (inactive) | 0.662 (inactive) | 0.39 (inactive) | 0.0364 (inactive) | 0.0255 (inactive) | -0.204 | -0.0559 | 0.591 (inactive) | -0.0661 | 0.194 | -5.62 (inactive) | 0.259 (inactive) | 0.654 (inactive)
4 | COc1ccc([Si](C)(C)[C@@H]2[C@@H](CCn3cc([C@H](O)c4ccccc4)nn3)O[C@]3(C(=O)N(C)c4ccccc43)[C@H]2C)cc1 | -1.46 | -0.397 (inactive) | -2.34 (inactive) | 0.283 (inactive) | 0.119 (inactive) | 1.04 (inactive) | -0.834 (inactive) | -1.33 (inactive) | -1.81 | -0.0272 | -0.558 (inactive) | 0.679 | -1.13 | -6.22 (inactive) | 0.131 (inactive) | -0.858 (inactive)
5 | CN(C)CCCCCCNC(=O)[C@@H]1C[C@@H]2C(=O)NCC(=O)N2[C@@H]1c1cccc(OCCO)c1 | -0.358 | -0.531 (inactive) | -0.578 (inactive) | -1.08 (inactive) | 0.0067 (inactive) | 0.536 (inactive) | 0.757 (inactive) | 0.614 (inactive) | -1.12 | 0.0043 | 0.096 (inactive) | 0.851 | 0.331 | -2.07 (inactive) | 0.491 (inactive) | 0.797 (inactive)
6 | O=C1[C@H]2C=C(Br)[C@H](C[C@@H]2OCCOCCO)[C@@]12CO2 | -0.0029 | 1.2 (inactive) | -0.478 (inactive) | 0.857 (inactive) | 0.379 (inactive) | 1.4 (inactive) | -0.308 (inactive) | -1.05 (inactive) | -0.608 | -0.201 | -0.0844 (inactive) | 0.798 | -0.334 | -0.559 (inactive) | -0.051 (inactive) | -0.0596 (inactive)
7 | O=C(NCC(F)(F)F)[C@@H]1c2ccccc2C(=O)N(Cc2ccccc2)[C@H]1c1ccc(CO)cc1 | -0.699 | -0.0657 (inactive) | -0.294 (inactive) | -1.09 (inactive) | -0.0654 (inactive) | 0.0566 (inactive) | 0.126 (inactive) | 0.606 (inactive) | 0.368 | -0.239 | 0.377 (inactive) | -0.396 | -0.778 | -1.25 (inactive) | -0.571 (inactive) | -0.801 (inactive)
8 | Cc1ccc(C(C)CC(O)C2C=CC3C(=O)NC(=O)C3N2Nc2ccccn2)o1 (centres undefined) | -0.668 | 0.258 (inactive) | -1.19 (inactive) | 0.936 (inactive) | 1.04 (inactive) | 0.735 (inactive) | 0.168 (inactive) | 0.215 (inactive) | -0.355 | -0.127 | 0.673 (inactive) | 0.881 | 0.281 | -2.14 (inactive) | 0.333 (inactive) | 0.0304 (inactive)
9 | O=C1C2C=CC(C(O)CCc3ccccc3)N(Nc3ccccc3)C2C(=O)N1c1ccccc1 (centres undefined) | -0.999 | -0.287 (inactive) | -1.81 (inactive) | 0.228 (inactive) | 1.12 (inactive) | 0.361 (inactive) | -0.97 (inactive) | -1.18 (inactive) | -1.67 | -0.16 | 0.792 (inactive) | 0.802 | -0.467 | -3.23 (inactive) | 0.684 (inactive) | 0.448 (inactive)
